Results as given in PubChem BioAssay (Tox21).
Unmarked numbers belong to inactive results. Results filed as inconclusive are left out. A call without a number means that no potency is given here. Activity calls are given as the source filed them. Unless noted, calls follow the shape of the dose curve; as a rule, active = well fitted curve in the direction sought with a large enough effect in the repeat runs; inconclusive = weak or mixed curves; inactive = no such curve, though single readings can be large; an effect the other way counts as inactive or inconclusive.

Assays:
[1] = qHTS assay to identify small molecule antagonists of the estrogen receptor alpha (ER-alpha) signaling pathway using the BG1 cell line in the presence of 0.1 nM 17-beta-estradiol - cell viability counter screen (AID 1259241); also: nearly all actives have a fitted effect of over 40% in size
In short: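 CellTiter-Fluor read (30 min, 37C) on ER-alpha/ERE-luc VM7Luc4E2 cells; 22 hr compound treatment; agonist 0.1 nM E2 final; same-well multiplex.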

[2] = qHTS assay to identify small molecule antagonists of the androgen receptor (AR) signaling pathway using the MDA cell line in the presence of 0.5 nM R1881 - cell viability counter screen (AID 1259242); also: nearly all actives have a fitted effect of over 45% in size
In short: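 Cytotoxicity toward MDA-kb2 cells is measured by CellTiter-Fluor live-cell protease fluorescence after 16 hr compound exposure at 37C in the presence of 0.5 nM R1881 stimulator.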

[3] = target: Androgen receptor (Homo sapiens) (UniProt P10275); test: qHTS assay to identify small molecule antagonists of the androgen receptor (AR) signaling pathway using the MDA cell line in the presence of 0.5 nM R1881 (AID 1259243); also: nearly all actives have a fitted effect of over 50% in size; also: potency is read from the fitted curve at half-maximal effect
In short: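 Steps: seed MDA-kb2 cells, incubate 5 hr at 37C; pin-transfer compounds in DMSO; add R1881 to 0.5 nM final; incubate 16 hr; add ONE-Glo, wait 30 min at room temperature; read luminescence.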

[4] = qHTS assay to identify small molecule phospholipidosis (PLD) inducers (AID 1259344; active = well fitted curve in the direction sought with a large enough effect; an effect the other way counts as inactive or inconclusive)
In short: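 HepG2 cells, 900/well, treated with compound plus LipidTOX Red for 24 h at 37 C; amiodarone positive and DMSO negative controls. Fixed with paraformaldehyde/Hoechst, then high-content imaging scored LipidTOX pit count and integrated intensity per well and per cell.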

[5] = qHTS assay to identify small molecule HDAC inhibitors (AID 1259364); also: nearly all actives have a fitted effect of over 45% in size; also: potency is read from the fitted curve at half-maximal effect
In short: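 Homogeneous cell-based luminescent assay of endogenous class I/II HDAC activity; HCT-116 cells, 2 h compound exposure, 30 min HDAC-Glo development at RT.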

[6] = qHTS assay to identify small molecule HDAC inhibitors - cell viability counter screen (AID 1259365); also: series mostly up to about 92 µM; nearly all actives have a fitted effect of over 50% in size
In short: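 To flag cytotoxic hits, 1,500 wild-type HCT-116 cells per well, plated the day before, receive test compounds for 2hr at 37 C before CellTiter-Glo reagent and a luminescence read.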

[7] = qHTS assay to identify small molecule agonists of the sonic hedgehog signaling (Shh) pathway - cell viability counter screen (AID 1259366); also: nearly all actives have a fitted effect of over 50% in size
In short: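 Fluorescence from CellTiter-Fluor reports live cells in this counter screen. NIH/3T3-derived Gli1-Luc reporter cells receive test compounds for 24hr at 37C; reagent goes in at 23hr.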

[8] = qHTS assay to identify small molecule agonists of the sonic hedgehog signaling (Shh) pathway (AID 1259368; calls by dose curve;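 also: NIH/3T3-derived 3T3Gli1-Luc cells carrying a stable Gli1-driven firefly luciferase reporter; series mostly up to about 92 µM; nearly all actives have a fitted effect of over 15% in size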)
In short: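 Steps: seed 3T3 Gli1-Luc cells, incubate 4 hr at 37 C, pin-transfer compounds in DMSO alongside a positive control, incubate 24 hr, add luciferase detection reagent, wait 30 min at room temperature, read luminescence.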

[9] = target: Estrogen receptor (Homo sapiens) (UniProt P03372); test: qHTS assay to identify small molecule antagonists of the estrogen receptor alpha (ER-alpha) signaling pathway using the BG1 cell line in the presence of 0.1 nM 17-beta-estradiol (AID 1259244); also: nearly all actives have a fitted effect of over 50% in size
In short: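 After 5 days in hormone-depleted medium (charcoal-stripped serum, no phenol red), VM7Luc4E2 cells were seeded, incubated 24 h, then co-treated with compound and 0.1 nM (final) estradiol for 22 h before luminescence detection.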

[10] = qHTS assay to identify small molecule antagonists of the sonic hedgehog signaling (Shh) pathway - cell viability counter screen (AID 1259367); also: nearly all actives have a fitted effect of over 55% in size
In short: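 NIH/3T3-derived Gli1-Luc reporter cells, 2,000/well, plated 4 hr before compound addition, then stimulated with conditioned medium for 24 hr at 37C. Viability measured in the same wells by CellTiter-Fluor fluorescence, reagent added at 23 hr for 1 hr.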

Androgen receptor (Homo sapiens), sequence (P10275 whole entry, looked up): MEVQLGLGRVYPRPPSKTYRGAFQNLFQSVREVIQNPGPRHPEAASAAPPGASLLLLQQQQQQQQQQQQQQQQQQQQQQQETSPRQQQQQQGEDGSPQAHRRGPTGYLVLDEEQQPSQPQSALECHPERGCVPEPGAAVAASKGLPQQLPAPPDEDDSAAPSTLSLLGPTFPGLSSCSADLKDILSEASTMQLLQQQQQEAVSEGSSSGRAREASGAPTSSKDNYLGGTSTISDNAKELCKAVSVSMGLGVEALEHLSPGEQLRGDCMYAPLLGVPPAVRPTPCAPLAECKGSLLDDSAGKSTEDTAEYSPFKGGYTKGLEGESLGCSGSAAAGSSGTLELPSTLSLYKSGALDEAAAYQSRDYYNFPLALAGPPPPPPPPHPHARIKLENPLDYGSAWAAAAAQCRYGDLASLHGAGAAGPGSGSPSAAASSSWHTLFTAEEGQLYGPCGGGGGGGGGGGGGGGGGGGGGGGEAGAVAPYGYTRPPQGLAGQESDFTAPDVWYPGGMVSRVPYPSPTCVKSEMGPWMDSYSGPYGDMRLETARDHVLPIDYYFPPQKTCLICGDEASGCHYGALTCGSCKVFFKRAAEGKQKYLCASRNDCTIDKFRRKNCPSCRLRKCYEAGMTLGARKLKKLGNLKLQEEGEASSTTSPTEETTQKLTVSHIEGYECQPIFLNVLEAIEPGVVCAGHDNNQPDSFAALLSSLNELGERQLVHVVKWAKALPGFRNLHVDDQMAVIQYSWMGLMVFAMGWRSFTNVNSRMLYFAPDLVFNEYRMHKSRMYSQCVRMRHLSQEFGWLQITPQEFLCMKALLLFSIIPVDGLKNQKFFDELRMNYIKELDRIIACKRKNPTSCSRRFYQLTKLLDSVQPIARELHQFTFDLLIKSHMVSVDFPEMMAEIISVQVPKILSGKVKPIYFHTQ
Estrogen receptor (Homo sapiens), sequence (P03372 whole entry, looked up): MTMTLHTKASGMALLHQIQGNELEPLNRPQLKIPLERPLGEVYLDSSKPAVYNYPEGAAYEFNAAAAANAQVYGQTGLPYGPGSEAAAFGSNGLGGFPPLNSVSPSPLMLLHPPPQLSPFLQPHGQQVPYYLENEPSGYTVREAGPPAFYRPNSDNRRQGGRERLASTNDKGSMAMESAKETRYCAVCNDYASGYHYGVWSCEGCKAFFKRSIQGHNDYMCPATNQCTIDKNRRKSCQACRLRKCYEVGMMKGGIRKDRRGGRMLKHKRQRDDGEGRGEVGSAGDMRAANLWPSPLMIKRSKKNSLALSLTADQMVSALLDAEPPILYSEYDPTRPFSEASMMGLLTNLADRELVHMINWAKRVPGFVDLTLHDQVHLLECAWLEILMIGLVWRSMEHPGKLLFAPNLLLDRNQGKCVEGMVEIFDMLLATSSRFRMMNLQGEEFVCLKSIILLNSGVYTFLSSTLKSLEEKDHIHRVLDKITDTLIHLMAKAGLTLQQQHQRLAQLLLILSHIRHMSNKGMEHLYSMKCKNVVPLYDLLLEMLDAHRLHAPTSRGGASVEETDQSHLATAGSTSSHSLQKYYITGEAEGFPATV

## Cc1c(C(=O)NCCO)[n+](=O)c2ccccc2n1[O-]
[1]
  Potency: inactive
[2]
  outcome: inactive
[3]
  Potency: inactive
[4]
  outcome: inactive
[5]
  Potency: inactive
[6]
  outcome: inactive
[7]
  Potency: inactive
[8]
  Potency: inactive

## CCN(CC)CCNC(=O)COc1ccc(Cl)cc1
[1]
  Potency: inactive
[2]
  outcome: inactive
[9]
  Potency: inactive
[4]
  outcome: inactive
[5]
  Potency: inactive
[6]
  outcome: inactive
[7]
  Potency: inactive
[10]
  Potency: inactive
[8]
  Potency: inactive

## CN1CCN(C2=Nc3cc(F)ccc3Cc3ccccc32)CC1
[1]
  Potency: inactive
[2]
  outcome: inactive
[3]
  Potency: 16.8 µM (active)
[9]
  Potency: inactive
[5]
  Potency: inactive
[7]
  Potency: inactive
[10]
  Potency: inactive
[8]
  Potency: inactive

## CC(Oc1c(Cl)cccc1Cl)C1=NCCN1 (stereo not given)
[1]
  Potency: inactive
[2]
  outcome: inactive
[3]
  Potency: inactive
[5]
  Potency: inactive
[6]
  outcome: inactive
[7]
  Potency: inactive
[10]
  Potency: inactive
[8]
  Potency: inactive

## CC(C)CCCCCCc1ccc(OCCOCCO)cc1
[1]
  Potency: inactive
[2]
  outcome: inactive
[3]
  Potency: inactive
[9]
  Potency: inactive
[5]
  Potency: inactive
[6]
  outcome: inactive
[7]
  Potency: inactive
[10]
  Potency: inactive
[8]
  Potency: inactive

## CCCCc1ccc2nc(NC(=O)OC)[nH]c2c1
[1]
  Potency: inactive
[2]
  outcome: inactive
[3]
  Potency: inactive
[9]
  Potency: inactive
[4]
  outcome: inactive
[5]
  Potency: 10.6 µM (active)
[7]
  Potency: inactive
[8]
  Potency: inactive

## N#CSCC(=O)O
[1]
  Potency: inactive
[2]
  outcome: inactive
[3]
  Potency: inactive
[9]
  Potency: inactive
[5]
  Potency: inactive
[7]
  Potency: inactive
[10]
  Potency: inactive
[8]
  Potency: inactive

## Cn1cnc2c(F)c(Nc3ccc(Br)cc3Cl)c(C(=O)NOCCO)cc21
[1]
  Potency: inactive
[2]
  outcome: inactive
[3]
  Potency: 5.96 µM (active)
[4]
  outcome: inactive
[5]
  Potency: inactive
[6]
  outcome: inactive
[10]
  Potency: inactive
[8]
  Potency: inactive

## CCCCCCn1c(=O)c2c(ncn2C)n(C)c1=O
[1]
  Potency: inactive
[2]
  outcome: inactive
[3]
  Potency: inactive
[9]
  Potency: inactive
[5]
  Potency: inactive
[6]
  outcome: inactive
[7]
  Potency: inactive
[10]
  Potency: inactive
[8]
  Potency: inactive

## O=Cc1ccc(O)c(O)c1O
[1]
  Potency: inactive
[2]
  outcome: inactive
[3]
  Potency: inactive
[5]
  Potency: inactive
[8]
  Potency: inactive

## NC(=O)NS(=O)(=O)c1ccc(Cl)cc1
[1]
  Potency: inactive
[2]
  outcome: inactive
[3]
  Potency: inactive
[9]
  Potency: inactive
[5]
  Potency: inactive
[6]
  outcome: inactive
[7]
  Potency: inactive
[10]
  Potency: inactive
[8]
  Potency: inactive

## Nc1cccc(S(=O)(=O)O)c1
[1]
  Potency: inactive
[2]
  outcome: inactive
[3]
  Potency: inactive
[9]
  Potency: inactive
[5]
  Potency: inactive
[6]
  outcome: inactive
[7]
  Potency: inactive
[10]
  Potency: inactive
[8]
  Potency: inactive

## Cc1ccsc1C(=CCCN1CCC[C@@H](C(=O)O)C1)c1sccc1C
[1]
  Potency: inactive
[2]
  outcome: inactive
[3]
  Potency: inactive
[9]
  Potency: inactive
[4]
  outcome: inactive
[5]
  Potency: inactive
[6]
  outcome: inactive
[7]
  Potency: inactive
[10]
  Potency: inactive
[8]
  Potency: inactive

## COc1ccccc1N1CCN(CCCNc2cc(=O)n(C)c(=O)n2C)CC1
[1]
  Potency: inactive
[2]
  outcome: inactive
[9]
  Potency: inactive
[4]
  outcome: inactive
[5]
  Potency: inactive
[6]
  outcome: inactive
[7]
  Potency: inactive
[10]
  Potency: inactive
[8]
  Potency: inactive

## Cc1ncc(CO)c(CN)c1O
[1]
  Potency: inactive
[2]
  outcome: inactive
[3]
  Potency: inactive
[9]
  Potency: inactive
[4]
  outcome: inactive
[5]
  Potency: inactive
[6]
  outcome: inactive
[7]
  Potency: inactive
[8]
  Potency: inactive

## CN1CCN(N)CC1
[1]
  Potency: inactive
[2]
  outcome: inactive
[3]
  Potency: inactive
[9]
  Potency: inactive
[5]
  Potency: inactive
[6]
  outcome: inactive
[7]
  Potency: inactive
[8]
  Potency: inactive

## O=C1N(c2ccccc2)c2ccccc2C1(Cc1ccncc1)Cc1ccncc1
[1]
  Potency: inactive
[2]
  outcome: inactive
[9]
  Potency: inactive
[4]
  outcome: inactive
[5]
  Potency: inactive
[6]
  outcome: inactive
[7]
  Potency: inactive
[10]
  Potency: inactive
[8]
  Potency: inactive

## CC(=O)OC(C)OC(C)=O
[1]
  Potency: inactive
[2]
  outcome: inactive
[3]
  Potency: inactive
[5]
  Potency: inactive
[6]
  outcome: inactive
[7]
  Potency: inactive
[10]
  Potency: inactive
[8]
  Potency: inactive

## CCOC(=O)c1cc(=O)c2c(OCC(COc3cccc4oc(C(=O)OCC)cc(=O)c34)OC(=O)[C@@H](N)CCCCN)cccc2o1
[1]
  Potency: inactive
[2]
  outcome: inactive
[3]
  Potency: inactive
[9]
  Potency: inactive
[5]
  Potency: inactive
[6]
  outcome: inactive
[7]
  Potency: inactive
[10]
  Potency: inactive
[8]
  Potency: inactive

## NCCCN1CCN(CCCN)CC1
[1]
  Potency: inactive
[2]
  outcome: inactive
[3]
  Potency: inactive
[9]
  Potency: inactive
[5]
  Potency: inactive
[6]
  outcome: inactive
[10]
  Potency: inactive
[8]
  Potency: inactive

## N#Cc1ccc(C(c2ccc(C#N)cc2)n2cncn2)cc1
[1]
  Potency: inactive
[2]
  outcome: inactive
[9]
  Potency: inactive
[4]
  outcome: inactive
[5]
  Potency: inactive
[6]
  outcome: inactive
[7]
  Potency: inactive
[10]
  Potency: inactive
[8]
  Potency: inactive

## C[C@@H](N)C(=O)O
[1]
  Potency: inactive
[2]
  outcome: inactive
[3]
  Potency: inactive
[4]
  outcome: inactive
[5]
  Potency: inactive
[6]
  outcome: inactive
[7]
  Potency: inactive
[10]
  Potency: inactive
[8]
  Potency: inactive

## CC1(O)CSC(C)(O)CS1 (stereo not given)
[1]
  Potency: inactive
[2]
  outcome: inactive
[3]
  Potency: inactive
[9]
  Potency: inactive
[5]
  Potency: 21.7 µM (active)
[6]
  outcome: inactive
[7]
  Potency: inactive
[10]
  Potency: inactive
[8]
  Potency: inactive
